# CYP2C19 activ – increases human CYP2C19 enzyme activity; recombinant CYP2C19, luciferin-H EGE luminescence; stronger effect = higher value; 0 = fully inhibited enzyme, 1 = untreated enzyme; activation factor at 5 µM; 96,000 tested, under 10 active; P33261;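 active = activation factor of at least 2 at 5 µM in the primary screen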;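 also: 0 = wells with 2.5 mM tranylcypromine and 1 = vehicle-only wells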
# Target sequence (P33261 whole entry, looked up): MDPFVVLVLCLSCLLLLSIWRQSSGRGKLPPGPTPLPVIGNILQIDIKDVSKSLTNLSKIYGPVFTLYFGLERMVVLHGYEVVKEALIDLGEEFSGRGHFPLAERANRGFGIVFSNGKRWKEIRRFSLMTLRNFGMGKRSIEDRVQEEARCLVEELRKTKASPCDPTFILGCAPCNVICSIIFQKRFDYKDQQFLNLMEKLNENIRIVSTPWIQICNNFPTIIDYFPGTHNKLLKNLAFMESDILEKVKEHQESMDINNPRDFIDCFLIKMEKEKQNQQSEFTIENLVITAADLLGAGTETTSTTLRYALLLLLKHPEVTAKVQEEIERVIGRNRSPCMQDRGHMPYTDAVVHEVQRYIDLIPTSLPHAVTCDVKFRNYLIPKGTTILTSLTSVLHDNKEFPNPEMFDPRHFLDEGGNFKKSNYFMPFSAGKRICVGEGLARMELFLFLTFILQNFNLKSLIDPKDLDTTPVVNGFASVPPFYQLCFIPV
# Measles CPE – protection of cells from measles virus; Measles virus-infected cells, CPE protection, absorbance; protection (pct of control), % at 4 µM; 140,000 tested, 1.5% active; in the data active = protection mostly above about 24%, no sharp cut-off; inactive = mostly below about 26%
# CYP2C9 inh – blocks human cytochrome P450 2C9. 96,000 tested, 20% active. CYP2C9 Supersomes, luciferin-H conversion, luminescence. P11712. AID 777. inhibition, % at 5 µM;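 active = blocking of liver enzyme CYP2C9 beyond about 50% at 5 µM, limit read from the data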
# CYP2C9 activ – increases human cytochrome P450 2C9 activity. recombinant CYP2C9, luciferin-H conversion, luminescence; stronger effect = higher value; factor 1 = untreated enzyme, 0 = blocked. activation factor at 5 µM. 96,000 tested, 1.4% active. AID 1024;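 active = activation factor of 2 or more for CYP2C9 at a 5 µM dose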;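 also: 0 = sulfaphenazole-blocked wells and 1 = vehicle-only wells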
# CYP2C19 inh – inhibitors of human CYP2C19; P33261; CYP2C19 Supersomes, luciferin-H EGE luminescence, 30 min; inhibition, % at 5 µM; 96,000 tested, 21% active;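 active = CYP2C19 inhibition above a set limit at 5 µM in the primary screen, cut at about 50% in these data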;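 also: plate controls were negative control wells for no effect and 2.5 mM tranylcypromine positive control for full effect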
# * = called active by the depositor; nt = no result shown. In the library only some 22% were active in any assay of this set; here they are far more common.
SMILES,CYP2C19 activ,Measles CPE,CYP2C9 inh,CYP2C9 activ,CYP2C19 inh
COc1cccc(NC(=O)COC(=O)CNS(=O)(=O)c2c(F)cccc2F)c1,nt,11,nt,nt,nt
CC(C)CNS(=O)(=O)c1ccc(CCC(=O)Nc2cc(Cl)ccc2Oc2ccccc2)cc1,0.5,2,73*,0.3,45
COCC(=O)Nc1cc([N+](=O)[O-])ccc1C,1,0,9,0.9,0
Cc1cc(OC(=O)c2ccccc2Cl)cc(=O)n1C,1,20,-14,1.1,-2
CC(C)Cn1c2c(c(O)c(C(=O)Nn3c(Cc4ccccc4)nc4ccccc4c3=O)c1=O)CCCC2,nt,12,nt,nt,nt
O=C(/C=C(\c1ccc(Cl)cc1)n1cncn1)c1ccc(Cl)cc1,0.1,8,8,0.9,90*
COc1ccc(Cc2nc(-c3ccccc3)no2)cc1,0.7,26,17,0.8,27
Cc1nc(-c2ccc(S(=O)(=O)N3CCCCCC3)cc2)cs1,0.8,12,23,0.8,18
COC(=O)c1ccccc1NC(=O)NCc1ccc2c(c1)OCO2,0.5,14,25,0.8,52*
OCCNCc1cc(Br)ccc1OCc1ccccc1,nt,32*,nt,nt,nt
COc1ccccc1-c1cc(C(=O)N/N=C/c2cccs2)c2ccccc2n1,0.2,6,96*,0,80*
Cc1ccc(CCNC(=O)C2CCCN(c3nc4ccccc4o3)C2)cc1 (configuration not stated),0.4,5,50*,0.5,61*
CC(NC(=O)c1ccccc1Cl)C1COc2ccccc2O1 (configuration not stated),nt,14,nt,nt,nt
CCOC(=O)C1=C(C)NC(C)=C(C(=O)OCC)C1C(=O)OCC(=O)NC(C)C,0.2,13,85*,0.2,84*
O=C(NCCc1ccccc1)C(c1cccs1)N(C(=O)CCl)c1ccc(Cl)cc1 (configuration not stated),nt,1,nt,nt,nt
Cc1nnc2sc(-c3cccc4ccccc34)nn12,0.9,6,-1,1,6
O=C(c1ccc(CS(=O)(=O)c2cccc(C(F)(F)F)c2)o1)N1CCN(c2ccccn2)CC1,0.5,nt,60*,0.4,54*
CS(=O)(=O)N(CC(=O)NCc1ccc(Cl)cc1)C1CCCCC1,nt,4,nt,nt,nt
Cc1ccccc1NC(=O)COC(=O)/C=C/c1cn(-c2ccccc2)nc1-c1cccnc1,nt,5,nt,nt,nt
Cc1cccc(-c2noc(CN(C(=O)c3ccc4c(c3)OCO4)C(C)C)n2)c1,0.9,46*,37,0.6,6
CCOc1ccc(N=Nc2c(=O)[nH]n3c(=O)c4c([nH]c23)CCCC4)cc1,nt,2,nt,nt,nt
COc1ccccc1NC(=O)CN1CCN(CC(=O)Nc2ccc3c(c2)OCCO3)CC1,0.1,5,9,0.9,94*
CCn1c(SCC(=O)Nc2cc(OC)ccc2OC)nnc1C1CCCCC1,0.3,24,-11,1.1,69*
CCOC(=O)c1ccc(NC(=O)CNS(=O)(=O)c2ccccc2)cc1,nt,23,nt,nt,nt
CCOC(=O)c1cccnc1SCC(=O)N(CC)c1cccc(C)c1,0.4,9,45,0.5,65*
SMILES,CYP2C19 activ,Measles CPE,CYP2C9 inh,CYP2C9 activ,CYP2C19 inh
CNS(=O)(=O)c1cccc(C(=O)Nc2cccc(Cl)c2)c1,0.3,7,62*,0.4,70*
Cc1cc(C)n(-c2nc(-n3nc(C)cc3C)c3c4c(sc3n2)COC(C)(C)C4)n1,0.3,16,38,0.6,72*
CCCCSc1nc2c(c(C(F)(F)F)c1C#N)CCC2,1,3,9,0.9,2
O=S(=O)(/N=C(\Nc1ccc(F)cc1)C(F)(F)F)c1ccccc1,1,5,56*,0.4,-4
COc1cccc(C2=CC(c3cccc(OC)c3OC)n3nnnc3N2)c1 (configuration not stated),0,3,90*,0.1,98*
c1ccc(-c2c(-c3ccccc3)n(Cc3ccco3)c3ncnc(NCCCn4ccnc4)c23)cc1,0,2,100*,0,100*
O=C(CCC1CCCCC1)Nc1ccc(S(=O)(=O)Nc2nccs2)cc1,0.5,10,63*,0.4,45
CCOC(=O)c1ccc(NC(=O)COc2ccc(-n3cnnn3)cc2)cc1,1.1,nt,-9,1.1,-8
CCCS(=O)(=O)c1c(S(=O)(=O)CCC)c2c(N)cccn2c1C(=O)c1ccc(F)cc1,0.3,11,68*,0.3,66*
O=C(c1cc2ccccc2oc1=O)N1CCCC1,1.1,10,-44,1.4,-12
